Measured values: ChEMBL document CHEMBL1157539, “Thousands of chemical starting points for antimalarial lead identification” (Nature, 2010)

Legend:
Format in all cases: functional
Plasmodium falciparum [1] = assay: GSK_TCMDC: Inhibition of Plasmodium falciparum 3D7 in whole red blood cells, using parasite LDH activity as an index of growth. Test compounds present at 2uM
Plasmodium falciparum [2] = assay: GSK_TCMDC: Inhibition of Plasmodium falciparum Dd2 in whole red blood cells, using parasite LDH activity as an index of growth. Test compounds present at 2uM
HepG2 = assay: GSK_TCMDC: Percent inhibition of human HepG2 cell line. Test compounds present at 10uM.

SMILES | Inhibition (Plasmodium falciparum [1]) | Inhibition (Plasmodium falciparum [2]) | Inhibition (HepG2)
COc1ccc(CNCc2cccc(-c3cccc(-c4nc5cc(F)ccc5[nH]4)c3)c2)cc1.O=C(O)C(F)(F)F | 100% | 55% | 18%
CN(CCCNC(=S)NC12CC3CC(CC(C3)C1)C2)CCCNc1ccnc2cc(Cl)ccc12 | 100% | 98% | 73%
O=C(C=Cc1ccc(Cl)c(Cl)c1)NCCCCCN1CCC(CCCNC(=O)C2CC2c2ccccc2)CC1 (stereo not drawn) | 95% | 12% | 45%
CC(C)NCc1ccc(-c2cccc(NC(=O)c3ccc(F)cc3)c2)cc1.O=C(O)C(F)(F)F | 91% | 7% | 28%
CCCCCCCc1ccc(-c2c(C)[nH]c(C)c(Cl)c2=O)cn1 | 99% | 96% | 0%
CC12CCC(=O)N1C(C(=O)Nc1cccc(C(=O)Nc3cccc(C(F)(F)F)c3)c1)CS2 (stereo not drawn) | 92% | 89% | 6%
CC(Oc1ccc(Cl)cc1)C(=O)Nc1cc(C(F)(F)F)ccc1-n1cncn1 (stereo not drawn) | 99% | 98% | 0%
O=C(Nc1ccc(Cl)cc1)Nc1ccc(OCC(O)CN2CCCCC2)cc1 (stereo not drawn) | 83% | 13% | 18%
CC[C@H](N/C(=N\c1ccc(-c2ccccc2)cc1)Nc1ccc(C#N)cc1O)c1ccccc1 | 99% | 97% | 0%
CCCC(C)NC(=O)/C=C/c1ccccc1-c1cccc(OC)c1 (stereo not drawn) | 87% | 59% | 0%
N#Cc1c(N2CCCCCC2)nc(N)c2c(N)nc3c(c12)CC(=O)N3c1ccc(F)cc1 | 97% | 91% | 0%
COc1cc(CN2CCC(NC(=O)[C@H](Cc3ccccc3)NC(=O)Nc3ccc(Oc4ccccc4)cc3)C2)ccc1O (stereo partly drawn) | 92% | 0% | 10%
CC1CCCC(NCc2c(O)ccc3ccccc23)C1.Cl (stereo not drawn) | 93% | 25% | 10%
CC(C)c1ccc(CN2CCC(CNC(=O)c3cc(-c4cccc(C(F)(F)F)c4)cs3)C2)cc1.O=C(O)C(F)(F)F (stereo not drawn) | 99% | 60% | 36%
Br.CCCOc1ccc(OCCCON2C(=N)N=C(N)NC2(C)C)cc1 | 96% | 94% | 59%
CN(C)C(CNC(=O)c1cc(-c2ccncc2)c(-c2ccc(NC(=O)Nc3cccc(Cl)c3)cc2)o1)c1ccccc1.O=C(O)C(F)(F)F (stereo not drawn) | 100% | 100% | 12%
O=C(c1cc(C(=O)Nc2ccc(F)cc2)c(=O)n(-c2ccc(F)cc2)c1)c1cc(Cl)ccc1O | 100% | 98% | 13%
COc1cccc(-c2ccc(O)c(CNCCc3cccc(F)c3)c2)n1 | 96% | 67% | 0%
CC(C)(CNC(=O)[C@@H]1CCCCN1)c1nc(-c2ccc(Cl)c(O)c2)c(-c2ccncc2)[nH]1.Cl | 97% | 96% | 0%
COc1cccc(C(=O)Nc2ccc(Nc3nc(C)cc(N(C)C)n3)cc2)c1 | 92% | 33% | 1%
O=C(/C=C/c1ccc(Cl)c(Cl)c1)NCCCCCN1CCC(NC(=O)Nc2ccc(OC(F)F)cc2)CC1 | 100% | 18% | 33%
